According to PubChem BioAssay AID1671192 (National Center for Advancing Translational Sciences (NCATS), 2021):
Records with an inconclusive call do not appear. Active and inactive are the calls of the source. Calls come from the whole dose curve; as a rule, active = well fitted curve in the direction sought with a large enough effect; inconclusive = small, poorly fitted or top-dose-only effect, or another doubt; inactive = no such curve, though single readings can be large or run the other way.

Target: Polyunsaturated fatty acid lipoxygenase ALOX15 (Homo sapiens) (UniProt P16050)
Assay: Counterscreen qHTS for inhibitors of human arachidonate 12S-lipoxygenase (ALOX12): ALOX15 Assay
Conditions: purified ALOX15 enzyme activity; series mostly up to 233 µM
Source text: Assay Provider: Theodore R. Holman Ph.D.
University of California, Santa Cruz, California
Human lipoxygenase 12hLO is a member of the closely related lipoxygenase family of enzymes which catalyze the site-specific oxidation of arachidonic acid to various hormone precursor molecules and as such is a candidate for drug development in a variety of disease areas, such as cancer and inflammation. Inhibition of 12hLO activity was screened by utilizing arachidonic acid as a substrate. The extent of hydroperoxide product formation was measured by a secondary chromogenic reaction in which xylenol orange (XO, Sigma-Aldrich, cat. number 39,818-7) reacts with the ferric ions produced from the reaction between the hydroperoxide and ferrous ions. The Fe (III)-XO complex is characterized with red-shifted absorbance at 560 nm. A purified preparation of human 12hLO was supplied by Dr. Holman laboratory, University of California, Santa Cruz.
An assay against arachidonate 15-lipoxygenase (ALOX15) was developed to assess selective inhibition against ALOX12. Desired compounds would show potent inhibition against ALOX12 and minimal to no inhibition against ALOX15.
SEQUENCE No. (e.g., 1, 2, 3, etc.); PARAMETER (e.g., Cells, Incubation, Reagent, etc.); VALUE; DESCRIPTION
1; Enzyme; 3 uL; 40 nM ALOX15 (15hLO-1) enzyme solution dispensed in 1536-well Greiner black, clear bottom plates.
2; Compound; 23 nL; compounds and controls were added.
3; Incubate; 15 min; room temperature.
4; Substrate; 1 uL; 50 uM arachidonic acid (final concentration).
5; Incubate; 30 min; room temperature.
6; Reagent; 4 uL; Fe-XO solution was added to each well.
8; Incubation; 30 min; room temperature
9; Detector; absorbance; Read 1 at 405 nm absorbance using ViewLux (PerkinElmer) CCD imager.
10; Detector; absorbance; Read 2 at 573 nm absorbance using ViewLux (PerkinElmer) CCD imager.
NOTES (numbers refer to sequence above)
1; 40 nM ALOX15 (final concentration) in buffer solution (25 mM Hepes, 0.01% Triton X-100, pH 7.5) was dispensed in columns 1, 2, 5 - 48. Column 1 is neutral (100% activity). Buffer only was dispensed in columns 3 and 4 as no enzyme negative controls. The plates were covered with metal lids with gas-exchange holes.
2; Compounds were pin transferred via a Kalypsys Pin Tool (Wako USA) in column 5 - 48. Control compound was transferred in column 2, titration of nordihydroguaiaretic acid (NDGA, Sigma-Aldrich, N5023) with top concentration of 10 mM in DMSO then 1:2 dilution in duplicate. Dilution factor of 23 nL into 4 uL final assay volume.
3; Covered assay plates were incubated for 15 min at room temperature.
4; Substrate was added to start the reaction; 50 uM arachidonic acid (Sigma-Aldrich, St. Louis, MO) was dispensed throughout the plate.
6; Chromogenic detection reagent solution (divalent iron/xylenol orange, Fe-XO) was added to each well: 200 uM xylenol orange, 300 uM ferrous ammonium sulfate prepared freshly in 50 mM sulfuric acid.
9, 10; Two absorbance readouts were obtained at 405 nm and at 573 nm using a ViewLux high-throughput CCD plate imager (PerkinElmer). The 573 to 405 (Read 2 / Read 1) absorbance ratio was used to compute reaction progress.

Chain of Polyunsaturated fatty acid lipoxygenase ALOX15 (Homo sapiens) (P16050 whole entry, looked up): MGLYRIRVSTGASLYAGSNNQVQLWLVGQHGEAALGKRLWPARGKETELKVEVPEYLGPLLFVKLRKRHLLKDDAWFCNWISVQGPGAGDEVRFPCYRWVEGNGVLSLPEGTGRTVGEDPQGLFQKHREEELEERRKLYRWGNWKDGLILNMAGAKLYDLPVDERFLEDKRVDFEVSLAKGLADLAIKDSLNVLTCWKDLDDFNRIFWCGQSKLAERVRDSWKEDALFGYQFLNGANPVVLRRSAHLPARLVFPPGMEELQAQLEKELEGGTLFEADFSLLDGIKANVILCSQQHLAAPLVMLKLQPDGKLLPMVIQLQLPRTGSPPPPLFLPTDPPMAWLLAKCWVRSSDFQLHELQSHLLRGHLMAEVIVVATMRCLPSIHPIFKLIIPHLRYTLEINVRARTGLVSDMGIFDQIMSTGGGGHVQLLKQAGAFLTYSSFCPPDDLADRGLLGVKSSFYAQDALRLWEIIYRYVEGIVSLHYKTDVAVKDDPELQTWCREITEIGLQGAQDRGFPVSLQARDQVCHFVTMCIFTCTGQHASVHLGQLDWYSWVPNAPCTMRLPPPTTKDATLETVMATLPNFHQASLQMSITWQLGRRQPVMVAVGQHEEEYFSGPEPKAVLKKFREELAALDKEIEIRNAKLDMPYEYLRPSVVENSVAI

SMILES	outcome
CC(C)C1CN2CCCC2CN1 (stereo not given)	inactive
c1ccc(CC2CN3CCCC3CN2)cc1 (stereo not given)	inactive
O=[S+]1([O-])NC2(CCN(CC3CCOCC3)C2)COc2ccncc21 (stereo not given)	inactive
CC1CN2CCCCC2CN1 (stereo not given)	inactive
COc1ccc(CC(=O)N2Cc3ccccc3CC3(CCCCN3C)C2)cc1 (stereo not given)	inactive
FC(F)(F)CN1C2CCC1CN(c1cncc(Br)c1)C2	inactive
O=C(O)C1=NOC2CN(Cc3cccc(Br)n3)CC12 (stereo not given)	inactive
O=C1NC2(Cc3ccccc31)CN(CC1CC1)C2	inactive
COc1ccc(C(CN)N2CCCC2)cc1 (stereo not given)	inactive
CNC1CCc2ccccc21 (stereo not given)	inactive
O=C(O)C1=NOC2CN(Cc3ccccc3)CC12 (stereo not given)	inactive
O=C(Cc1ccc(Cl)cc1)N1Cc2ccccc2CC2(CCCN2CC2CCNC2)C1 (stereo not given)	inactive
O=C1Nc2ccccc2C12CCN(CC1CCCCC1)CC2	inactive
CCCCC1CN2CCCC2CN1 (stereo not given)	inactive
c1cnc2nc(C3CCNCC3)[nH]c2c1	inactive
CCN1CCCCC12Cc1ccccc1CN(C(=O)Cc1ccccc1)C2 (stereo not given)	inactive
CNC(C)c1ccc(Cl)cc1 (stereo not given)	inactive
CN(C)c1ccc(CN2CCC3(CC2)C(=O)Nc2ccccc23)cc1	inactive
O=C1Nc2ccccc2CN(Cc2ccncc2)C12CCNCC2	inactive
CCN1CCCCC12Cc1ccccc1CN(C(=O)Cc1ccc(OC)cc1)C2 (stereo not given)	inactive
